CBX7 AlphaScr: blocks human CBX7 binding to H3K27me3 peptide; AlphaScreen His6-CBX7 / biotin-H3K27me3 peptide binding; hits give low values; normalised signal (fraction of DMSO) (concentration not given with the values); hit rate 1.1% among 66,000; AID 1224903; in the data active = normalised signal below about 0.5
Target sequence (O95931 whole entry, looked up): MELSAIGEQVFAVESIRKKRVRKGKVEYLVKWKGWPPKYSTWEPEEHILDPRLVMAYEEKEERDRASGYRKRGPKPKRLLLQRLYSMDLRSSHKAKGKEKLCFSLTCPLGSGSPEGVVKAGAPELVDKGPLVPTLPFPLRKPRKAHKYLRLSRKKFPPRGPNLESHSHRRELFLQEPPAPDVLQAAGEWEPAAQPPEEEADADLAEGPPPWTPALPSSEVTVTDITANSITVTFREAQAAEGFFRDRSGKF
Hits are given with their value. Many of the other results were omitted from the sample, so hits are more common in it than they were.

For CCOc1ccc2nc(N3CCC(C(=O)NCCC4=CCCCC4)CC3)sc2c1 the results were CBX7 AlphaScr inactive.
Screening COc1ccccc1C(=O)NCCc1nc2ccccc2n1CC(C)C returned CBX7 AlphaScr inactive.
Cc1ccc(Nc2c(-c3ccccn3)nc3cccc(C)n23)cc1 was read as CBX7 AlphaScr 0.0014.
Screening Cc1cc2nc(-c3ccc(F)cc3)cc(C(F)(F)F)n2n1 returned CBX7 AlphaScr inactive.
Cc1ccn2c(Nc3ccc(C(C)C)cc3)c(-c3ccccn3)nc2c1 was read as CBX7 AlphaScr 0.0075.
Screening Cc1oc(-c2ccccc2)nc1Cn1c(SCc2ccc(F)cc2)nc2ccncc21 returned CBX7 AlphaScr inactive.
Screening Cc1nc2c(C(=O)NC3CCCC3)c[nH]n2c(=O)c1Cc1ccc(Cl)cc1 returned CBX7 AlphaScr inactive.
`Cc1ccc(C)c(N2CCN(C(=O)Cn3ncc4c3-c3ccccc3OC4)CC2)c1` gave CBX7 AlphaScr inactive.
Screening CCOC(=O)c1cnc2ccc(C)cc2c1Nc1ccc(N2CCOCC2)cc1 returned CBX7 AlphaScr inactive.
For Cc1cccc2nc(-c3ccccn3)c(Nc3ccc(F)cc3)n12 the results were CBX7 AlphaScr 0.059.
Screening COc1ccc(Br)cc1CNC(=O)Cc1cn(C)c2ccccc12 returned CBX7 AlphaScr inactive.
For Cc1ccc(Cn2c(C(=O)NCc3ccc4c(c3)OCO4)cc3sccc32)cc1 the results were CBX7 AlphaScr inactive.
Cc1cc(C)cc(-c2nc(-c3ccccn3)no2)c1 was read as CBX7 AlphaScr inactive.
For Clc1ccc(Cc2nc(-c3ccccc3)no2)cc1 the results were CBX7 AlphaScr inactive.
Cc1ccc(-c2cc(C(F)F)nc(NCc3ccc(Cl)cc3)n2)cc1 was read as CBX7 AlphaScr inactive.
Screening Oc1cccc2ccc(Nc3ccccn3)nc12 returned CBX7 AlphaScr 0.0087.
For CCOc1ccc(CC(=O)Nc2sc3c(c2C(=O)OC)CCCCC3)cc1OCC the results were CBX7 AlphaScr inactive.
For CCn1cnc2cc(NCc3ccc(OC)c(OC)c3)ccc21 the results were CBX7 AlphaScr inactive.
For Cc1ccc(C(c2ccccc2)N2CCN(CCCc3c[nH]c4ccccc34)CC2)cc1 (stereo unspecified) the results were CBX7 AlphaScr 0.49.
CCCCNC(=O)C1CC(=O)N(CCc2ccccc2)C1 (stereo unspecified) was read as CBX7 AlphaScr inactive.
`CCOCCCNC(=O)c1ccc2c(c1)N(CC)C(=O)CS2` gave CBX7 AlphaScr inactive.
Screening COc1ccc(OC)c(CNC(=O)CCc2cn(C)c3ccccc23)c1 returned CBX7 AlphaScr inactive.
For COC(=O)CNc1c(-c2ccccn2)nc2cnccn12 the results were CBX7 AlphaScr inactive.
Screening CCC(=O)Nc1nc(C)c(-c2csc(Nc3ccccc3OC)n2)s1 returned CBX7 AlphaScr inactive.
Screening CCOc1ccccc1CNC(=O)CCCc1cn(C)c2ccccc12 returned CBX7 AlphaScr 0.38.
`N#Cc1nc(COc2ccccc2)oc1N1CCCCC1` gave CBX7 AlphaScr inactive.
`CCS(=O)(=O)N1CCCC(C(=O)NC(C)c2ccccc2)C1` (stereo unspecified) gave CBX7 AlphaScr inactive.
Cn1c(CNc2cc(Cl)ccc2Cl)nc2ccccc21 was read as CBX7 AlphaScr inactive.
Screening Cc1ccccc1OCc1nc(C#N)c(N2CCOCC2)o1 returned CBX7 AlphaScr inactive.
For CCn1cnc2cc(NCc3ccc(Br)cc3)ccc21 the results were CBX7 AlphaScr inactive.
For CCOc1ccc(-c2cc(C(=O)NC3CCCCC3)c3ccccc3n2)cc1 the results were CBX7 AlphaScr inactive.
`Cn1ncc(Cl)c1C(=O)Nc1ccc2nc(-c3ccccc3)[nH]c2c1` gave CBX7 AlphaScr inactive.
For CCCCCn1c(=O)[nH]c2cc(C(=O)NCc3ccc(Cl)cc3)ccc2c1=O the results were CBX7 AlphaScr inactive.
Cc1nc(C)c(-c2csc(Nc3ccc(C(=O)O)cc3)n2)s1 was read as CBX7 AlphaScr inactive.
Screening CCOC(=O)c1ccc(NC(=O)CSc2nnc(-c3cccnc3)n2Cc2ccccc2)cc1 returned CBX7 AlphaScr inactive.
`CCOc1ccccc1NC(=O)CSc1nnc(Cc2cccn2C)n1-c1ccc(C)cc1` gave CBX7 AlphaScr inactive.
Screening Cc1ccccc1Nc1c(-c2ccccc2)nc2cccc(C)n12 returned CBX7 AlphaScr inactive.
`O=C(CCc1cn(Cc2ccccc2)c2ccccc12)NCCc1ccc(Cl)cc1` gave CBX7 AlphaScr inactive.
Screening Cc1ccc2nsnc2c1NC(=O)c1cc(Br)ccc1Cl returned CBX7 AlphaScr inactive.
O=C(NCc1ccccn1)c1ccc2c(=O)n(CCc3ccccc3)c(=O)[nH]c2c1 was read as CBX7 AlphaScr inactive.
`CC(C)(C)OC(=O)N1CCC(c2c(C(=O)O)cnn2-c2ccc(F)cc2)CC1` gave CBX7 AlphaScr inactive.
For Oc1cccc2ccc(Oc3cccc4cccnc34)nc12 the results were CBX7 AlphaScr inactive.
O=C(Nc1ccc(F)cc1)C(Cc1ccccc1)NS(=O)(=O)c1cccc2cccnc12 (stereo unspecified) was read as CBX7 AlphaScr inactive.
CCc1ccc(-c2csc(Nc3ccc(S(=O)(=O)Nc4cc(C)on4)cc3)n2)cc1 was read as CBX7 AlphaScr inactive.
C=CCN(CC=C)S(=O)(=O)c1ccc(C(=O)Nc2nnc(COC)o2)cc1 was read as CBX7 AlphaScr 0.0685.
Cc1ccc(-c2noc(CCC(=O)N3CCN(c4ccccc4)CC3)n2)cc1 was read as CBX7 AlphaScr inactive.
Screening CCN(CC)CCN1C(=O)Cn2c3c(c4cccc1c42)CCC3 returned CBX7 AlphaScr inactive.
CCOc1ccc(CCNC(=O)CCCc2cn(C)c3ccccc23)cc1OCC was read as CBX7 AlphaScr inactive.
Cc1ccc(-c2cc(-c3ccc(F)cc3)n3ncnc3n2)cc1 was read as CBX7 AlphaScr inactive.
`CCOc1ccc(-n2ccnc2SCC(=O)Nc2cc(C)cc(C)c2)cc1` gave CBX7 AlphaScr inactive.
`CC(C)(c1ccccc1)c1ccc(OCCN2CCOCC2)cc1` gave CBX7 AlphaScr 0.297.
For CCCN1CCCc2cc(CN(CCCOC)C(=O)Nc3ccc(OCC)cc3)ccc21 the results were CBX7 AlphaScr 0.233.
Screening CN(C)CCCN1C(=O)CCn2c(-c3ccccc3)c(-c3ccccc3)c3cccc1c32 returned CBX7 AlphaScr 0.49.
`CCOc1ccc(CNC(=O)CCCc2cn(C)c3ccccc23)cc1OC` gave CBX7 AlphaScr inactive.
`Cc1cc2ncn(CC(O)COc3ccccc3C)c2cc1C` (stereo unspecified) gave CBX7 AlphaScr 0.17.
CCOc1ccc2nc(N3CCCC(C(=O)N4CCN(c5ccc(OC)cc5)CC4)C3)sc2c1 (stereo unspecified) was read as CBX7 AlphaScr inactive.
`Cn1c(CNc2ccccc2O)nc2ccccc21` gave CBX7 AlphaScr 0.461.
Screening CCc1ccc(NC(=O)CSc2nccn2-c2cccc(C)c2)cc1 returned CBX7 AlphaScr inactive.
For CCCC1CCC(c2nc(-c3ccc(OC(F)F)cc3)no2)CC1 (stereo unspecified) the results were CBX7 AlphaScr inactive.
